According to article PMC5869772, “Quantitative profiling of BATF family proteins/JUNB/IRF hetero-trimers using Spec-seq”:

How the values were obtained:
Assay in all cases: Spec-seq (EMSA and sequencing of bound and unbound bands); 100 nM BATFx-JUNB, 1 uM dsDNA library, 50 mM K acetate, 20 mM Tris-acetate, 10 mM Mg acetate, 100 ug/ml BSA, pH 7.9, 10% glycerol, 30 min on ice; native 9% PAGE at 4 C; low values mean tight binding
Settings in all cases: protein: recombinant;recombinant; tags: N-terminal mCherry-TEV, cleaved off;C-terminal 6His; copies: 1;1; dsDNA, one strand shown
[1] = biological target: T1, BATF;JUNB (human;human, UniProt Q16520;P17275 1-125;148-347, |)
T1 sequence 1: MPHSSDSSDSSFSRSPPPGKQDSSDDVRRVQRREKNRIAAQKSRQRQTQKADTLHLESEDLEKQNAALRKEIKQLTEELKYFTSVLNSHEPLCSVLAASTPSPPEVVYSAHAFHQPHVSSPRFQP
T1 sequence 2: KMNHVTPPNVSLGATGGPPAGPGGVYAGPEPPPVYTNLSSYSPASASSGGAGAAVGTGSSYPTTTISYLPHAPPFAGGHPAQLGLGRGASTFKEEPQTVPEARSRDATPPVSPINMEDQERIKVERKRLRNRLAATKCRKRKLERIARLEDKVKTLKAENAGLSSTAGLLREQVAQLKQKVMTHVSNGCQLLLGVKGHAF
Procedure, shortened: (§1)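 The protein, at 100 nM, was incubated with 1 μM double-stranded degenerate DNA library for 30 min on ice in NEB Cutsmart buffer with 10% glycerol, then resolved by native 9% PAGE at 4 °C. Excised bound and unbound bands were PCR-barcoded and Illumina-sequenced, and each sequence's relative binding energy in kT is −ln of its bound/unbound read-count ratio.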

[2] = biological target: T2, BATF2 (bZIP);JUNB (human;human, UniProt Q8N1L9;P17275 1-142;148-347, |)
T2 sequence 1: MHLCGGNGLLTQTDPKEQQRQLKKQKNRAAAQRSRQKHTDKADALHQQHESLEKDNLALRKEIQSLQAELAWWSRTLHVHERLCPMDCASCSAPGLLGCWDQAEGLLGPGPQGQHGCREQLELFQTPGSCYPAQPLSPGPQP
T2 sequence 2: T1 sequence 2
Procedure, shortened: as §1

[3] = biological target: T3, BATF3;JUNB (human;human, UniProt Q9NR55;P17275 1-127;148-347, |)
T3 sequence 1: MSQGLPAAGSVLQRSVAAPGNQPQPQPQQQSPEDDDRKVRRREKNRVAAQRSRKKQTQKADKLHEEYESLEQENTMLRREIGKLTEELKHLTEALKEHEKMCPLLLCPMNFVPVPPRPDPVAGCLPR
T3 sequence 2: T1 sequence 2
Procedure, shortened: as §1

Sequence: GATAGTCTCATTTTCACCCCGTGAAATGAGTGAGTTGTTCCATTACAGTATCTGT
- binding signal [1]: -0.103 kT
- binding signal [2]: 0.64 kT
- binding signal [3]: 0.377 kT

Sequence: GATAGTCTCATTTTCACCCCGTGAAAGTGCGTCATTGTTCCATTACAGTATCTGT
- binding signal [1]: -0.695 kT
- binding signal [2]: -0.267 kT
- binding signal [3]: -0.851 kT

Sequence: GATAGTCTCATTTTCACCCCGTGAAATGACTCCGTTGTTCCATTACAGTATCTGT
- binding signal [1]: 0.0406 kT
- binding signal [2]: 0.724 kT
- binding signal [3]: 0.582 kT

Sequence: GATAGTCTCATTTTCACCCCGTGAAATGACTCGCTTGTTCCATTACAGTATCTGT
- binding signal [1]: -0.141 kT
- binding signal [2]: 0.667 kT
- binding signal [3]: 0.378 kT

Sequence: GATAGTCTCATTTTCACCCCGTGAAAGGACTCATTTGTTCCATTACAGTATCTGT
- binding signal [1]: 0.219 kT
- binding signal [2]: 0.9 kT
- binding signal [3]: 0.665 kT

Sequence: GATAGTCTCATTTTCACCCCGTGAAATGACTCAATTGTTCCATTACAGTATCTGT
- binding signal [1]: -0.531 kT
- binding signal [2]: -0.145 kT
- binding signal [3]: -0.634 kT

Sequence: GATAGTCTCATTTTCACCCCGTGAAAGTGTGTCATTGTTCCATTACAGTATCTGT
- binding signal [1]: -0.342 kT
- binding signal [2]: -0.00937 kT
- binding signal [3]: -0.359 kT

Sequence: GATAGTCTCATTTTCACCCCGTGAAATTGAGTCATTGTTCCATTACAGTATCTGT
- binding signal [1]: -0.981 kT
- binding signal [2]: -0.804 kT
- binding signal [3]: -1.45 kT

Sequence: GATAGTCTCATTTTCACCCCGTGAAATGAGTCTGTTGTTCCATTACAGTATCTGT
- binding signal [1]: 0.124 kT
- binding signal [2]: 1.09 kT
- binding signal [3]: 0.723 kT

Sequence: GATAGTCTCATTTTCACCCCGTGAAATGACTCGATTGTTCCATTACAGTATCTGT
- binding signal [1]: -0.328 kT
- binding signal [2]: 0.519 kT
- binding signal [3]: 0.109 kT

Sequence: GATAGTCTCATTTTCACCCCGTGAAATGAGTGATTTGTTCCATTACAGTATCTGT
- binding signal [1]: 0.0243 kT
- binding signal [2]: 0.704 kT
- binding signal [3]: 0.444 kT

Sequence: GATAGTCTCATTTTCACCCCGTGAAAAAGAGTCATTGTTCCATTACAGTATCTGT
- binding signal [1]: -0.185 kT
- binding signal [2]: 0.233 kT
- binding signal [3]: 0.0775 kT

Sequence: GATAGTCTCATTTTCACCCCGTGAAATGAGTCCATTGTTCCATTACAGTATCTGT
- binding signal [1]: 0.0398 kT
- binding signal [2]: 1.1 kT
- binding signal [3]: 0.51 kT

Sequence: GATAGTCTCATTTTCACCCCGTGAAATGACGCAGTTGTTCCATTACAGTATCTGT
- binding signal [1]: -0.301 kT
- binding signal [2]: 0.363 kT
- binding signal [3]: -0.216 kT

Sequence: GATAGTCTCATTTTCACCCCGTGAAATGACATCATTGTTCCATTACAGTATCTGT
- binding signal [1]: -0.531 kT
- binding signal [2]: -0.296 kT
- binding signal [3]: -1.1 kT

Sequence: GATAGTCTCATTTTCACCCCGTGAAATGACTGATTTGTTCCATTACAGTATCTGT
- binding signal [1]: -0.224 kT
- binding signal [2]: 0.321 kT
- binding signal [3]: 0.106 kT

Sequence: GATAGTCTCATTTTCACCCCGTGAAATGACTCCCTTGTTCCATTACAGTATCTGT
- binding signal [1]: 0.214 kT
- binding signal [2]: 0.862 kT
- binding signal [3]: 0.785 kT

Sequence: GATAGTCTCATTTTCACCCCGTGAAATGTCTCATTTGTTCCATTACAGTATCTGT
- binding signal [1]: 0.287 kT
- binding signal [2]: 0.93 kT
- binding signal [3]: 0.725 kT

Sequence: GATAGTCTCATTTTCACCCCGTGAAATGACTCTATTGTTCCATTACAGTATCTGT
- binding signal [1]: -0.0428 kT
- binding signal [2]: 0.602 kT
- binding signal [3]: 0.236 kT

Sequence: GATAGTCTCATTTTCACCCCGTGAAATGAGACAATTGTTCCATTACAGTATCTGT
- binding signal [1]: 0.693 kT
- binding signal [2]: 1.52 kT
- binding signal [3]: 0.853 kT

Sequence: GATAGTCTCATTTTCACCCCGTGAAATGACTCTGTTGTTCCATTACAGTATCTGT
- binding signal [1]: -0.0517 kT
- binding signal [2]: 0.667 kT
- binding signal [3]: 0.481 kT

Sequence: GATAGTCTCATTTTCACCCCGTGAAATGACTGAATTGTTCCATTACAGTATCTGT
- binding signal [1]: -0.087 kT
- binding signal [2]: 0.382 kT
- binding signal [3]: 0.179 kT

Sequence: GATAGTCTCATTTTCACCCCGTGAAATGACTAAGTTGTTCCATTACAGTATCTGT
- binding signal [1]: -0.456 kT
- binding signal [2]: 0.286 kT
- binding signal [3]: -0.104 kT

Sequence: GATAGTCTCATTTTCACCCCGTGAAATGACTAACTTGTTCCATTACAGTATCTGT
- binding signal [1]: -0.35 kT
- binding signal [2]: 0.462 kT
- binding signal [3]: 0.0773 kT

Sequence: GATAGTCTCATTTTCACCCCGTGAAATGAGGCACTTGTTCCATTACAGTATCTGT
- binding signal [1]: 0.813 kT
- binding signal [2]: 1.32 kT
- binding signal [3]: 1.29 kT

Sequence: GATAGTCTCATTTTCACCCCGTGAAATGAGTCTATTGTTCCATTACAGTATCTGT
- binding signal [1]: -0.119 kT
- binding signal [2]: 1.33 kT
- binding signal [3]: 0.647 kT

Sequence: GATAGTCTCATTTTCACCCCGTGAAATGATGTCATTGTTCCATTACAGTATCTGT
- binding signal [1]: -0.738 kT
- binding signal [2]: -0.708 kT
- binding signal [3]: -1.63 kT

Sequence: GATAGTCTCATTTTCACCCCGTGAAATGAGTCATTTGTTCCATTACAGTATCTGT
- binding signal [1]: -1.06 kT
- binding signal [2]: -0.903 kT
- binding signal [3]: -1.42 kT

Sequence: GATAGTCTCATTTTCACCCCGTGAAATGACACAATTGTTCCATTACAGTATCTGT
- binding signal [1]: 0.0803 kT
- binding signal [2]: 0.413 kT
- binding signal [3]: -0.063 kT

Sequence: GATAGTCTCATTTTCACCCCGTGAAACGGAGTCATTGTTCCATTACAGTATCTGT
- binding signal [1]: -0.207 kT
- binding signal [2]: 0.313 kT
- binding signal [3]: 0.06 kT

Sequence: GATAGTCTCATTTTCACCCCGTGAAATGACTGACTTGTTCCATTACAGTATCTGT
- binding signal [1]: -0.088 kT
- binding signal [2]: 0.456 kT
- binding signal [3]: 0.305 kT

Sequence: GATAGTCTCATTTTCACCCCGTGAAAGTCAGTCATTGTTCCATTACAGTATCTGT
- binding signal [1]: -0.0489 kT
- binding signal [2]: 0.348 kT
- binding signal [3]: 0.152 kT

Sequence: GATAGTCTCATTTTCACCCCGTGAAATGACTCGGTTGTTCCATTACAGTATCTGT
- binding signal [1]: -0.246 kT
- binding signal [2]: 0.589 kT
- binding signal [3]: 0.398 kT

Sequence: GATAGTCTCATTTTCACCCCGTGAAATGACTCCATTGTTCCATTACAGTATCTGT
- binding signal [1]: -0.151 kT
- binding signal [2]: 0.566 kT
- binding signal [3]: 0.168 kT

Sequence: GATAGTCTCATTTTCACCCCGTGAAACAGAGTCATTGTTCCATTACAGTATCTGT
- binding signal [1]: -0.149 kT
- binding signal [2]: 0.309 kT
- binding signal [3]: -0.0855 kT
